Records with an inconclusive call do not appear. Activity calls are given as the source filed them. Calls follow the shape of the dose curve; as a rule, active = well fitted activation curve with a large enough effect in the signal ratio, with a control signal flat; inconclusive = small, poorly fitted or top-dose-only effect, or a change in a side signal; inactive = flat fitted curve, though single readings scatter; the % refers to the signal ratio.
target: Thyrotropin receptor (Homo sapiens) (UniProt P16473); test: Secondary Concentration-Response Assay for Agonists of the Thyroid Stimulating Hormone Receptor: HTRF Activity Detection; conditions: HEK293-TSHR cells, cAMP HTRF ratio, 30 min; series mostly up to 91.7 µM; activation: at the top concentration;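 as to activation: HEK 293 cells stably expressing human TSHR with RO 20-1724 phosphodiesterase inhibitor; % of control where 0% means no effect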
Sequence (P16473 whole entry, looked up): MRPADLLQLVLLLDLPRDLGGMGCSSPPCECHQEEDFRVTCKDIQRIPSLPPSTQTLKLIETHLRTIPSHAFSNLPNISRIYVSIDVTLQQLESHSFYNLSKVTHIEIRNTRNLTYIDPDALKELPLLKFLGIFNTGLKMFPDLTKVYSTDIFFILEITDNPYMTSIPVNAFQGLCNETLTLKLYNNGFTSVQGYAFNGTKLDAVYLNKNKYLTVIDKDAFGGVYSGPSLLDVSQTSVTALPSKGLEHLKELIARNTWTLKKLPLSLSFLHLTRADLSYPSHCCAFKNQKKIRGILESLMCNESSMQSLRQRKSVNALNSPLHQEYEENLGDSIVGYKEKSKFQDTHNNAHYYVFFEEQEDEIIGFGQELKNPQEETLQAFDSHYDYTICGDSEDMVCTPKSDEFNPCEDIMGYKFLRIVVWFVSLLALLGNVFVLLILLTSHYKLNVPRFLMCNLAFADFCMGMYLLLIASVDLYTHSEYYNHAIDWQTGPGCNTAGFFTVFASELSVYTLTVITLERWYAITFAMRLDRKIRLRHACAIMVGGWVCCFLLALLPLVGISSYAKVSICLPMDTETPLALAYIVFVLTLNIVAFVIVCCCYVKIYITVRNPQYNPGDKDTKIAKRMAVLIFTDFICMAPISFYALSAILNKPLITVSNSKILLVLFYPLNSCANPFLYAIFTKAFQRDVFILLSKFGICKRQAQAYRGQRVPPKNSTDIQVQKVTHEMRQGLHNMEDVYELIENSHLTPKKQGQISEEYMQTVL
From the text: NIH Chemical Genomics Center [NCGC]
NIH Molecular Libraries Screening Centers Network [MLSCN]
PI Name: Dr. Marvin Gershengorn, NIH
Confirmation of Thyroid Stimulating Hormone Receptor Agonists
TSH is an alpha/beta heterodimeric glycoprotein hormone secreted from the anterior pituitary gland which belongs to the glycoprotein hormone family. The actions of TSH are mediated by a seven-transmembrane receptor, which upon TSH binding couples preferentially to the G-alpha (s) protein (Gs), resulting in activation of adenylate cyclase and increase in cyclic adenosine 3', 5' monophosphate (cAMP). The TSH receptor (THSR) is mainly expressed in thyroid follicular cells and regulates their growth and function. Recombinant TSH is used to activate TSHR in patients with thyroid cancer receiving thyroid hormone suppression therapy and to screen for residual tumor after surgery, but it is expensive and must be administered intramuscularly. An orally active small molecule TSHR agonist would serve as an invaluable research tool for studying TSHR pharmacology and physiology, and would have multiple advantages in therapeutic settings. However, no selective small molecule agonist of the TSH receptor exists, and no small molecule screen for TSHR agonists has ever been reported.
A confirmatory assay of putative TSHR agonists was conducted on a different TSHR transfected HEK 293 cell line, using an orthogonal detection technology to measure cAMP stimulation: antibody-based Homogeneous Time Resolved Fluorescence (HTRF).
NCGC Assay Protocol Summary:
Homogeneous Time Resolved Fluorescence (HTRF) cAMP Assay. HEK 293 cells stably transfected with a vector containing the TSHR and maintained under hygromycin selection were obtained from the laboratory of Dr. Marvin Gershengorn. Compounds were assayed using a HTRF cAMP detection kit (Cisbio) on the TSHR transfected cell line. Briefly, 750 cells were plated in 2.5 ul/well of complete media (DMEM containing 10 % FCS, and 100 uM RO 20-1724) in 1536 well solid bottom white plates and 23 nl/well compound in DMSO solution or controls was added. Following 30 minute incubation at room temperature, 2.5 ul/well of labeled d2 cAMP and 2.5 ul/well of anti-cAMP antibody (both diluted 1:20 in lysis buffer) were added to each well using a flying reagent dispenser (Aurora Discovery, San Diego) . Plates were measured using the Envision plate reader (PerkinElmer, Boston, MA) with excitation at 330 nm and emissions of 615 nm and 660 nm.
Keywords: Thyroid-stimulating hormone TSH, TSHR, TSHR agonist, quantitative high throughput screening, qHTS, HTS, probe identification, CNG, cAMP, cyclic nucleotide gated ion channel PubChem
Potency is read from the fitted curve at half-maximal effect.

| SMILES | activation | Potency |
| --- | --- | --- |
| COc1ccc(-c2nc3ccccc3c(=O)n2Cc2ccccc2)cc1OCc1ccc(NC(C)=O)cc1 | 2.33% (inactive) |  |
| COc1cccc(OCc2cc(C3Nc4ccccc4C(=O)N3c3ccccc3)ccc2OC)c1 (stereo not given) | 1.73% (inactive) |  |
| O=C(c1cc(-c2cccs2)on1)N1CCCc2ccccc21 | 0.238% [at 0.00035 µM] (inactive) |  |
| COc1ccc(C2Nc3ccccc3C(=O)N2Cc2ccccc2)cc1OCc1ccc(NC(C)=O)cc1 (stereo not given) | 11.9% (inactive) |  |
| COc1ccc(C2Nc3ccc(Cl)cc3C(=O)N2Cc2ccccc2)cc1COc1ccc(NC(C)=O)cc1 (stereo not given) |  | 14.1 µM (active) |
| COc1cc(OC)cc(-c2nnc(SCC(=O)N(C(C)C)C(C)C)o2)c1 | 0.0275% [at 0.00035 µM] (inactive) |  |
| COc1ccc(C2Nc3ccccc3C(=O)N2Cc2cccc(-c3ccccc3)c2)cc1COc1ccc(NC(C)=O)cc1 (stereo not given) |  | 2.24 µM (active) |
| COc1ccc(C2Nc3ccccc3C(=O)N2CCO)cc1COc1ccc(NC(C)=O)cc1 (stereo not given) | 5.23% (inactive) |  |
| COc1cc(C2Nc3ccccc3C(=O)N2Cc2ccccc2)ccc1OCc1ccc(NC(C)=O)cc1 (stereo not given) | 8.19% (inactive) |  |
| COc1cccc(CN2C(=O)c3ccccc3NC2c2ccc(OC)c(COc3ccc(NC(C)=O)cc3)c2)c1 (stereo not given) |  | 6.31 µM (active) |
| COc1ccc(CN(Cc2ccccc2)S(=O)(=O)c2ccccc2)cc1COc1ccc(NC(C)=O)cc1 | 12.9% (inactive) |  |
| CN(Cc1ccco1)C(=O)Cn1c(=O)oc2cc(S(=O)(=O)NCc3ccccc3)ccc21 | 0.961% [at 0.00035 µM] (inactive) |  |
| COc1ccc(N(C)S(=O)(=O)c2cccc(C(=O)NC3=NCCS3)c2)cc1 | 1.29% [at 0.00035 µM] (inactive) |  |
| COc1ccc(C2Nc3ccc(NC(=O)COC(C)=O)cc3C(=O)N2Cc2ccccc2)cc1COc1ccc(NC(C)=O)cc1 (stereo not given) |  | 8.91 µM (active) |
| COc1ccc(CN(Cc2ccccc2)C(=O)c2ccno2)cc1COc1ccc(NC(C)=O)cc1 | 29.6% (inactive) |  |
| CCN(CC)CCN1C(=O)c2ccccc2NC1c1ccc(N(C)C)cc1 (stereo not given) | 1.45% (inactive) |  |
| CCCN1C(=O)c2ccccc2NC1c1ccc(OC)c(COc2ccc([N+](=O)[O-])c(C)c2)c1 (stereo not given) | 1.36% (inactive) |  |
| O=c1c2c(-c3ccccc3)csc2ncn1/N=C/c1cn(-c2ccccc2)nc1-c1cccs1 | 0.928% (inactive) |  |
| COc1ccc(CN(Cc2ccccc2)C(=O)c2ccc(OC)cc2O)cc1 |  | 31.6 µM (active) |
| CC(=O)Nc1ccc(OCc2cccc(C3Nc4ccccc4C(=O)N3Cc3ccco3)c2)cc1 (stereo not given) | 6.27% (inactive) |  |

| SMILES | activation | Potency |
| --- | --- | --- |
| COc1cc(C2Nc3ccccc3C(=O)N2Cc2ccco2)ccc1O (stereo not given) | 1.67% (inactive) |  |
| CCOc1cc(C2Nc3ccccc3C(=O)N2Cc2ccco2)ccc1O (stereo not given) | 2.52% (inactive) |  |
| COc1ccc(C2Nc3ccccc3C(=O)N2Cc2ccccc2)cc1Oc1ccc(NC(C)=O)cc1 (stereo not given) | 7.11% (inactive) |  |
| COc1ccc(C2Nc3ccccc3C(=O)N2Cc2ccccc2)cc1COc1ccccc1OC (stereo not given) | 15.1% (inactive) |  |
| COc1ccc(C2Nc3ccccc3C(=O)N2Cc2ccccc2)cc1COc1ccc(C(N)=O)cc1 (stereo not given) | 17.6% (inactive) |  |
| COc1ccc(C2Nc3ccccc3C(=O)N2Cc2cccc(C(F)(F)F)c2)cc1COc1ccc(NC(C)=O)cc1 (stereo not given) |  | 4.47 µM (active) |
| O=C(c1ccccc1O)N(Cc1ccccc1)Cc1cccs1 | 63.5% (inactive) |  |
| COc1cc(C2Nc3ccccc3C(=O)N2c2ccccc2)c(Br)cc1OCC(=O)O (stereo not given) | 0.259% (inactive) |  |
| COC(=O)C1=C(C)OC(N)=C(C#N)C1C1CCCCC1 (stereo not given) | -0.764% [at 0.00035 µM] (inactive) |  |
| Nc1ccccc1C(=O)NCc1ccco1 | 3.87% (inactive) |  |
| CN1C(=O)c2ccccc2N(C)C1c1ccc2c(c1)OCO2 (stereo not given) | 0.767% (inactive) |  |
| COc1cccc(CN2C(=O)CN(C3CCCCC3)C(=O)C2c2ccc(F)cc2)c1 (stereo not given) | 0.406% [at 0.00035 µM] (inactive) |  |
| COc1ccc(C2Nc3ccc(NC(C)=O)cc3C(=O)N2Cc2cccc(Cl)c2)cc1COc1ccc(NC(C)=O)cc1 (stereo not given) |  | 7.94 µM (active) |
| COc1ccc(C2Nc3ccccc3C(=O)N2Cc2ccco2)cc1COc1ccc([N+](=O)[O-])c(C)c1 (stereo not given) | 1.82% (inactive) |  |
| COc1ccc(C2Nc3ccccc3C(=O)N2Cc2ccco2)cc1COc1ccc(NC(C)=O)cc1 (stereo not given) |  | 15.8 µM (active) |
| COc1ccc(C2Nc3ccccc3C(=O)N2Cc2ccccc2)cc1COc1ccc([N+](=O)[O-])cc1 (stereo not given) | 1.19% (inactive) |  |
| CCOC(=O)COc1c(OC)cc(Cl)cc1C1Nc2ccccc2C(=O)N1c1cccc(C)c1 (stereo not given) | 0.521% (inactive) |  |
| COc1ccc(C2Nc3ccccc3C(=O)N2Cc2ccco2)cc1COc1ccc([N+](=O)[O-])cc1 (stereo not given) | 0.732% (inactive) |  |
| O=C(c1ccco1)N(Cc1cccs1)c1ccc(O)cc1 | 1.56% (inactive) |  |
| CCOc1ccc(S(=O)(=O)NCc2ccccc2Cl)cc1C(N)=O | 1.35% (inactive) |  |

From PubChem BioAssay AID933 (National Center for Advancing Translational Sciences (NCATS), 2009)
